# According to ChEMBL document CHEMBL4513216, “Probing the Open Global Health Chemical Diversity Library for Multistage-Active Starting Points for Next-Generation Antimalarials” (ACS Infect Dis, 2020):
# Out of some 68,000 compounds screened, about 2,700 (4%) showed an effect of 50% or more. Only a selection was taken, and strong results are over-represented in it overall.
# System: Plasmodium berghei
# Assay: Screen against P. berghei liver stage (PbLuc), transformed with Luciferase, at 2uM
# Type: functional, HepG2
# Details: tested at 2 uM
row,Compound,INHIBITION [%]
1,COc1ccc(CC(=O)N2CC[C@@H]3[C@H](CC2)N(C)CCS3(=O)=O)cc1,24.64
2,O=C(NCCc1cc(F)ccc1F)NCC(O)C1CC1 (stereo not given),30.69
3,Cc1ccc2nc(C)c(C)c(C(=O)NCCCn3ccnn3)c2c1,56.21
4,CN(C)C(=O)[C@@H]1C[C@@H]2CCN(Cc3nccs3)C[C@@H]2O1,-31.39
5,Cc1noc2ncc(C(=O)N3CCCC3c3ccncc3)cc12 (stereo not given),-52.51
6,Cc1noc(C)c1CN1CCOC2(CCCN(c3nncs3)C2)C1 (stereo not given),31.96
7,NCCc1cccc(CN2CCN(c3cccc(Cl)c3)C(=O)C2)c1,31.35
8,Cn1nc(CN2CCOCC2)c2c1CN(Cc1ccsc1)C2,57.85
9,CCS(=O)(=O)c1ncc(CN(C)Cc2ccccc2OC)n1CCOC,60.74
10,Cc1c(Cl)c(CN2CCCC2Cn2cncn2)nc2ccccc12 (stereo not given),-8.32
11,CCN(CC)C(=O)C1CCCN(CC(=O)Nc2c(C)nn(CC)c2C)C1 (stereo not given),23.58
12,NC(=O)C1CCCN1Cc1cccc(NC(=O)c2cc(Cl)cc(Cl)c2)c1 (stereo not given),3.14
13,CC(C)(C)c1coc([C@@H]2COCCN2Cc2ccccc2)n1,18.4
14,Cc1nnc([C@@H]2C[C@H]3CN(C(=O)c4c(C)noc4C)C[C@H]3O2)[nH]1,38.2
15,O=C(NCCc1ccccc1)c1cn(CCNCc2cccnc2)nn1,53.12
16,O=C(Cc1ccccc1Cl)N1CCN(CC(O)COCCO)CC1 (stereo not given),-13.06
17,CC(=O)N1CCCC2(CCN(c3nncs3)C2)C1 (stereo not given),19.58
18,Cc1ccc(CNC(=O)N(Cc2ccccc2F)C2CC2)cn1,70.41
19,CC(c1nc(C(C)(C)C)no1)S(=O)(=O)CC(=O)N1CCCC1 (stereo not given),-3.22
20,COc1ccnc(N2CCN(Cc3ncc(C(C)(C)C)o3)CC2)n1,2.67
21,CN(CCc1ccccn1)C(=O)c1cnn(-c2ccccc2F)c1N,4
22,CCc1nnc(NC(=O)N(CCOC)Cc2ccc(C)o2)s1,83.98
23,COCCN(CCN(C)C)C(=O)NC1CC1,-25.13
24,O=C1CCSCC(C(=O)N2CCCC2)N1 (stereo not given),19.35
25,CC(C)C(=O)NCCCn1ncc2c(Cl)cccc21,-7.01
26,CC(O)CN1CCN(C(=O)c2ccn(-c3cccc(Cl)c3)n2)CC1 (stereo not given),-42.32
27,CC(C)CC(O)C1CCN(C(=O)c2ccc(C(C)C)[nH]c2=O)CC1 (stereo not given),-25.72

row,Compound,INHIBITION [%]
1,COCCCC(=O)Nc1cc(Cl)c(Cl)cn1,66.26
2,Cn1cc(C[C@H]2[C@@H](OCC3CC3)CCN2C(=O)c2ccc[nH]2)cn1,-1.33
3,O=c1[nH]c2ccccc2c2c1CCO2,-66.7
4,Cn1cc(CN(C(=O)c2ccc3ncsc3c2)C2CC2)cn1,57.34
5,CNc1cc(C2CN(Cc3coc(C)n3)CCO2)nc(C)n1 (stereo not given),-13.51
6,COCCOc1cccc(C(=O)N2CCCCC2c2nccs2)c1 (stereo not given),4.41
7,O=C(NCC1CCOC1)c1cc(-c2ccc(F)cc2)[nH]n1 (stereo not given),-22.69
8,Cc1noc(C(C)C)c1C(=O)NCc1cccc(N(C)C)c1,-57.97
9,CC(C)c1[nH]c2ncccc2c1CN1CCC(O)CC1,14.73
10,CC(C)(C)CC(=O)NCCn1nc(C2CCNC2)c2cccnc21 (stereo not given),21.13
11,CC(CN1CCOCC1)N(Cc1ccccc1)Cc1ccncc1 (stereo not given),8.73
12,Cc1cc(CN2CCC(CNC(=O)CN3CCCCCC3)C2)[nH]n1 (stereo not given),63.17
13,COCC(O)CN1CCC(NC(=O)c2cscc2C)CC1 (stereo not given),50.93
14,Cc1ccc(N2CCC(N3C[C@@H](CN(C)C)[C@@H](CO)C3)CC2)cc1,27.85
15,CCCc1nc(C(C)(C)NC(=O)C2CC(=O)N(CC)C2)no1 (stereo not given),-2.17
16,OC(COCc1ccco1)CSc1nnc2ccccn12 (stereo not given),76.82
17,CNc1nccnc1C1CCN(C(C)C)CC1,-5.95
18,CC(O)CN1CCN(C(=O)c2cccn2Cc2ccccc2)CC1 (stereo not given),15.28
19,O=c1n(CC2CC2)nc(C2CCNCC2)n1Cc1ccccc1,51.19
20,CCCn1nc2c(cc1=O)CN(CCN1CCCC1=O)CC2,-33.39
21,CC=C(C)C(=O)NS(=O)(=O)c1ccc(Cl)cn1,-40.56
22,CN(C)CCN1CCC2(CCN(C(=O)c3ccc(F)cc3)CC2)C1=O,-16.42
23,COCC[C@]1(O)CCN(Cc2nc(C)c(C)s2)C[C@H]1C,11.48
24,CN(C)C(=O)CN1CCOCC2(CCN(CC3CCOCC3)CC2)C1,12.68
25,Cc1ncsc1CN1C[C@@H]2COC[C@]2(C(=O)NCc2ccccn2)C1,-0.27
26,CC1=N[C@@]2(CC[C@@H]3CN(CC(=O)N(C)C)C[C@@H]32)C(=O)N1CC1CC1,-25.29
27,O=C(CCOc1cccc(F)c1)N1CCCC1Cn1cccn1 (stereo not given),8.37

row,Compound,INHIBITION [%]
1,COCCNc1nc2c(c(N3CCn4nc(C)cc4C3)n1)CCNCC2,51.19
2,Cc1nn(C)c2ncnc(N3CCCC(OCc4ccccn4)C3)c12 (stereo not given),10.23
3,Cc1ccoc1C1=NNC(=CN2CCn3c(nnc3C(C)C)C2)O1,83.22
4,CC1CN(C)c2ccccc2CN1C(=O)NCc1ccon1 (stereo not given),16.79
5,c1nc(N2CCCC2Cn2cncn2)c2sccc2n1 (stereo not given),-48.41
6,CN1CCN([C@@H]2CN(C(=O)c3cc4cccc(F)c4[nH]3)C[C@H]2O)CC1,-17.65
7,Cc1ccc(OCC2CCCN(CC3CCOCC3)C2)cc1 (stereo not given),60.13
8,O=c1c2ccccc2ncn1Cc1cc(C2CC2)[nH]n1,34.98
9,CC(C)(CCS(C)(=O)=O)CNc1ccc2ccc(F)cc2n1,50.93
10,N[C@H]1CN(CCOc2ccc(F)cc2)C[C@@H]1C1CC1,55.85
11,CC(C)c1cc(C(=O)NCC(O)C2CCOCC2)nn1C(C)(C)C (stereo not given),-31.6
12,Cc1nn(C)c(C)c1C1CCCN1Cc1cccc(OCC(N)=O)c1 (stereo not given),35.94
13,O=C1CO[C@@H]2CNC[C@H]2N1CC1CC1,27.61
14,CN(C)CCN1CC(C(=O)NCc2cn3cccnc3n2)CC1=O (stereo not given),11.37
15,CC(=O)N1CCN(C(=O)CN2CCCC2c2c(C)nn(C)c2C)CC1 (stereo not given),60.6
16,CN(C)C(=O)CN1C[C@H]2CC[C@@H](C1)N(Cc1c(Cl)cncc1Cl)C2,69.67
17,c1ccc(CN2Cc3[nH]nc(COc4cccnc4)c3C2)nc1,18.6
18,O=C(Nc1c(N2CCCC2)cccc1N1CCCC1)c1ccccn1,32.26
19,CC(C)(C)CC(=O)N[C@@H]1CO[C@H](CNC(=O)c2ccncc2)[C@H]1O,17.9
20,Cc1ccc(CNC2CC3(CCN(CCO)CC3)c3ccccc32)s1 (stereo not given),47.05
21,Cc1nc(CN2CCCN(C(=O)CCc3ccco3)CC2)cs1,11.2
22,O=S(=O)(N1CCCCC1)N1CCC(Oc2cnccn2)CC1,41.98
23,CC(C)NC(=O)c1nnn(-c2ccc(F)cc2)c1C1CC1,3.89
24,CC1(C)CC(C(=O)N2CCC3(CCC(=O)N(C4CC4)C3)CC2)CCO1 (stereo not given),-29.52
25,CCOc1ccc(CN(C)C(=O)NC(C)c2nncn2C)cc1 (stereo not given),-27.75
26,CN1CCCC(c2cccc(-c3cccc(C(F)(F)F)c3)n2)C1 (stereo not given),38.64
27,O=C(CCc1cc(Cl)no1)N1CCC(c2cc3ncccc3cn2)CC1,15.72

row,Compound,INHIBITION [%]
1,CCN1Cc2cc(F)ccc2N(C(C)=O)CCC1=O,-10.65
2,Cc1cc(C)nc(N2CCC(NCCSc3nnnn3C)CC2)n1,-25.72
3,CC(C)c1nc(C2CCCN2c2ccnc(C3CCCC3)n2)no1 (stereo not given),14.92
4,Cn1ccnc1CN(Cc1ccccn1)Cc1ccccc1Cl,-8.33
5,CC(=O)N1CCC(N2CCOC(CC3CCCCC3)C2)CC1 (stereo not given),56.69
6,O=C(Cc1ccccc1)C1CCCN(Cc2cncn2C2CCCC2)C1 (stereo not given),19.75
7,O=C(CCC1CCCC1)NCCn1nc(C2CCNC2)c2cccnc21 (stereo not given),34.24
8,OC1(CN2CCCC(Cn3cncn3)C2)CCCCC1 (stereo not given),19.9
9,CCNc1ncc(CN2C[C@H](C3CC3)[C@@H](N)C2)cn1,-35.18
10,CC(C)(C)Oc1ccc(CN)c(C(F)(F)F)c1,50.01
11,CC(=O)c1cccc(OCC(=O)NS(=O)(=O)c2ccc(C)s2)c1,-36.13
12,Cc1cnc2c(S(=O)(=O)NCC3CC3)cccc2c1,51.94
13,CC1CCc2nn(CCNC(=O)c3cccs3)c(=O)cc2C1 (stereo not given),28.82
14,CC(=O)N[C@@H](C)C(=O)NCc1cccnc1Oc1ccccc1F,-66.28
15,O=C1CC(c2ccncc2)C2(CCN(Cc3ccc(F)cc3)CC2)N1 (stereo not given),6.03
16,CN1CCC(Oc2ccc(NC(=O)c3ccccc3Br)cc2)CC1,16.64
17,CN(Cc1ccc(Cl)s1)C(=O)NCCC(=O)N1CCCCCC1,-12.84
18,CCC(C)N(Cc1ccsc1)C(=O)c1ccc2[nH]nnc2c1 (stereo not given),38.24
19,c1cncc(COC2COC3(CCN(c4cnccn4)CC3)C2)c1 (stereo not given),-16.36
20,CCN(CCO)C[C@@H]1CN(c2nc(C)cc(C)n2)C[C@@H]1CO,5.88
21,CC1(C)CC(N(Cc2ccccc2)Cc2cccnc2)CC(C)(C)N1,26.52
22,CC(NC(=O)c1cccnc1N(C)C)c1ccccc1Br (stereo not given),20.32
23,O=C(O)CC(CC(=O)NCCc1cccs1)c1cccs1 (stereo not given),17.25
24,O=C(c1sccc1C1CC1)N1CCN(c2nccs2)CC1,-15.54
